PubChem BioAssay (Tox21)
Results filed as inconclusive are left out. Values without a mark were called inactive. Active and inactive are the calls of the source. Calls come from the whole dose curve.

Experiment: qHTS assay to identify small molecule agonists or antagonists of the thyroid stimulating hormone receptor (TSHR) signaling pathway - wild type cell line counter screen (AID 1259384)
Conditions: HEK293 wild type, cAMP HTRF counter-screen; series mostly up to 92.4 µM; cAMP activity change: at the top concentration
Source text: U.S. Tox21 Program National Center for Advancing Translational Sciences [NCATS] NIH Chemical Genomics Center [NCGC] U.S. Environmental Protection Agency [EPA] National Institutes of Environmental Health Sciences [NIEHS] National Toxicology Program [NTP] U.S. Food and Drug Administration [FDA] Tox21 Assay Overview: TSHR is the receptor for thyrotropin (thyroid stimulating hormone or TSH), a member of the glycoprotein hormone family. TSH is released by the anterior pituitary gland and is the main regulator of thyroid gland growth and development. Upon binding circulating thyrotropin, a G-protein signal cascade activates adenylyl cyclase and […] cAMP concentration is increased. cAMP is a key second messenger involved extensively in cellular signal transduction pathways associated with the majority of G-protein coupled receptors (GPCRs). The activation of these GPCRs by neurotransmitters, lipids, nucleotides, peptides and hormones results in the activation or the inhibition of plasma membrane-bound adenylate cyclase through heterotrimeric G-proteins. A cell-based TSHR-Hek293 assay can be used to identify TSHR agonists. To eliminate the false positive compounds identified from screening a cell-based TSHR-Hek293 cell line, cAMP assay in a wild type Hek293 cells was used as a counter screening.
Tox21 Assay Protocol Summary: Hek293 cells (wild type) were dispensed at 800 cells/4 uL/well in 1536-well white plates using a Multidrop dispenser. After the assay plates were incubated at a 37 C/5% CO2 incubator for 18 hrs, 23 nL of compounds dissolved in DMSO, positive controls or DMSO only was transferred to the assay plate by a pin tool, followed by 1 ul medium containing Ro20-1724. After 30 min of incubation at room temperature, 2.5 ul/well of cAMP-d2 and 2.5 ul/well of anti-cAMP-cryptate were added respectively into the assay plates using a Flying Reagent Dispenser. The plates were incubated at room temperature for 1 hr. The fluorescence intensity in the plates was measured using an Envision plate reader. Each test compound was measured at 15 concentrations and in triplicates.
% is set by controls: 0 for no effect and ±100 for the full control effect; potency is the fitted concentration of half-maximal effect.

SMILES	cAMP activity change	Potency
CC1(C)[C@H](/C=C2\CCSC2=O)[C@@H]1C(=O)OCc1coc(Cc2ccccc2)c1	0.936%	
C#CCO	-0.471%	
COP(=O)(OC)Oc1ccc([N+](=O)[O-])cc1	-1.25%	
O=NN(CCO)CCO	-0.873%	
CC(Cc1ccc(O)cc1)NCC(O)c1cc(O)cc(O)c1 (stereo not given)		668 nM (active)
Cc1c([N+](=O)[O-])c(C)c([N+](=O)[O-])c(C(C)(C)C)c1[N+](=O)[O-]	-0.367%	
O=S1(=O)OCC2C(CO1)C1(Cl)C(Cl)=C(Cl)C2(Cl)C1(Cl)Cl (stereo not given)	-0.44%	
Clc1c(Cl)c(Cl)c(Cl)c(Cl)c1Cl	-1.12% [at 8.39 µM, hits give high values]	
CC(=O)[O][Sn]([c]1ccccc1)([c]1ccccc1)[c]1ccccc1	0.894%	
c1ccc(Nc2ccc(Nc3ccccc3)cc2)cc1	-6.96%	
CN1C2CCC(C)(C)C1CC(OC(=O)C(O)(c1cccs1)c1cccs1)C2 (stereo not given)	8.02% [at 42.5 µM, hits give high values]	
C=CCBr	0.785%	
[O]=[Cr](=[O])([OH])[O][Cr](=[O])(=[O])[OH]		inactive
COP(=S)(OC)Oc1nc(Cl)c(Cl)cc1Cl	2.62%	
CCOC(=O)CCN(SN(C)C(=O)Oc1cccc2c1OC(C)(C)C2)C(C)C	1.03%	
CCCCC(CC)COC(=O)c1ccccc1C(=O)OCC(CC)CCCC (stereo not given)	-4.97%	
CCN(CC)CCN1C(=O)CN=C(c2ccccc2F)c2cc(Cl)ccc21	-3.26% [at 42.5 µM, hits give high values]	
ClC1=C(Cl)[C@]2(Cl)[C@H]3[C@H]([C@@H]4C=C[C@H]3C4)[C@@]1(Cl)C2(Cl)Cl		inactive
CCC(C)Br (stereo not given)	-6.25%	
OCC(Br)CBr (stereo not given)	-2.59%	

SMILES	cAMP activity change	Potency
O=Cc1ccccc1	5.89%	
O=C(N[C@H]1N=C(c2ccccc2F)c2cccc3c2N(CC3)C1=O)c1cc2ccccc2[nH]1	3.12% [at 42.5 µM, hits give high values]	
CN	-0.112%	
CNC(=O)CSP(=O)(OC)OC	4.1%	
CN1CCc2cc(Cl)c(O)cc2[C@H]2c3ccccc3CC[C@@H]21	0.228% [at 42.5 µM, hits give high values]	
Clc1ccc(C2(Cn3cncn3)OCCO2)c(Cl)c1	0.968%	
O=C(NC(=O)c1c(F)cccc1F)Nc1ccc(Oc2ccc(C(F)(F)F)cc2Cl)cc1F	3.79%	
O=P(Cl)(Cl)Cl	1.89%	
CCN1CCC2(CC1)COc1cc3c(cc12)N(C(=O)c1ccc(-c2ccc(-c4nnc(C)o4)cc2C)cc1)CC3	2.78%	
CC(C)Br	-2.13%	
Cc1nn(-c2cc(NS(C)(=O)=O)c(Cl)cc2Cl)c(=O)n1C(F)F	-2.88%	
COC(=O)C(C)N(C(=O)c1ccco1)c1c(C)cccc1C (stereo not given)	-3.67%	
C[C@@H]1CC2=CC(=O)CC[C@@H]2[C@H]2CC[C@@]3(C)[C@@H](CC[C@]3(C)O)[C@@H]21	1.17% [at 42.5 µM, hits give high values]	
Cc1c([N+](=O)[O-])cc2c(c1[N+](=O)[O-])C(C)(C)CC2(C)C	-5.34%	
Nc1cc(Cl)ccc1Cl	5.49%	
CCC(C)Nc1c([N+](=O)[O-])cc(C(C)(C)C)cc1[N+](=O)[O-] (stereo not given)	-3.22%	
COC(=O)N(OC)c1ccccc1COc1ccn(-c2ccc(Cl)cc2)n1	3.58%	
CCC(C)c1cccc(C(C)CC)c1O (stereo not given)	-0.694%	
CC(C)c1c(CN(C)C(C)Cc2ccccc2)n(C)n(-c2ccccc2)c1=O (stereo not given)	2.28% [at 42.5 µM, hits give high values]	
CSC(=O)c1c(C(F)F)nc(C(F)(F)F)c(C(=O)SC)c1CC(C)C	0.881%	
